Source: PubChem BioAssay (NCATS)
Calls of active or inactive are those of the source. The rule behind the calls is not given here.

Test system: HIV-1 nucleocapsid protein NCp7 (binding to TG oligonucleotide)
Assay: HIV Nucleocapsid (AID 346);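 note: potency is for inhibitors that block NC binding and lower polarization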
Conditions: HIV-1 NC / fluorescein-TGTGTGTG probe, fluorescence polarization
Summary of the method: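 HIV-1 NC (100 nM) binding to fluorescein-labelled ssDNA TG4xF (10 nM) in Hepes pH 7.5, 250mM NaCl, 1uM ZnCl2, TCEP and 2-mercaptoethanol; compounds pin-transferred, 1 hr room temperature, fluorescence polarization read on CCD imager.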
Potency is the fitted concentration of half-maximal effect.

Structure (SMILES)	Potency
O=C(c1ccncc1)N1CCC2(CC1)CN(Cc1cc(C(F)(F)F)cc(C(F)(F)F)c1)C2	> 20 µM (inactive)
CN(C)Cc1ccccc1-c1cc(NCc2cccs2)ncn1	> 20 µM (inactive)
COc1ccc(Oc2ncc3nc(-c4cc(F)cc(F)c4)c(=O)n(C)c3n2)cc1	> 20 µM (inactive)
CN(C)Cc1ccccc1-c1cncnc1NCc1ccccc1	> 20 µM (inactive)
CN(C)c1ncc2nc(CCc3ccccc3)c(=O)n(C[C@H]3CCCO3)c2n1	> 20 µM (inactive)
COc1ccc(-c2nc3cnc(N4CCOCC4)nc3n(C[C@H]3CCCO3)c2=O)cc1	> 20 µM (inactive)
COc1ccccc1CN1CCC2(CC1)CCN(C(=O)c1cccc(F)c1)CC2	> 20 µM (inactive)
O=C(c1ccco1)N1CCC2(CC1)CCN(c1ccccc1)CC2	> 20 µM (inactive)
FC(F)(F)c1ccccc1-c1nc(NCc2cccnc2)c2ccccc2n1	> 20 µM (inactive)
N#CCCn1c(=O)cnc2cnc(N3CCNCC3)nc21	> 20 µM (inactive)
CN(C)Cc1ccccc1-c1cncnc1Nc1ccc(F)cc1	> 20 µM (inactive)
COc1ncc2nc(-c3ccccc3)c(=O)n(CCC#N)c2n1	> 20 µM (inactive)
N#CCCn1c(=O)c(-c2ccccc2)nc2cnc(Nc3ccccc3)nc21	> 20 µM (inactive)
COc1ccccc1CNc1cc(-c2ccc(C(=O)N(C)C)cc2)ncn1	> 20 µM (inactive)
CCNc1ncc2nc(-c3cn(C)c4ccccc34)c(=O)n(Cc3cccs3)c2n1	> 20 µM (inactive)
CS(=O)(=O)N1CCC[C@@]2(CCN(Cc3nccs3)C2)C1	> 20 µM (inactive)
COc1ccc(-c2nc3cnc(N4CCN(C)CC4)nc3n(C)c2=O)cc1	> 20 µM (inactive)
CN1CCN(c2ncc3nc(-c4ccccc4)c(=O)n(Cc4ccc(F)cc4)c3n2)CC1	> 20 µM (inactive)
COc1ccc(C(=O)N2CCC3(CCN(Cc4cc(C(F)(F)F)cc(C(F)(F)F)c4)CC3)CC2)cc1	> 20 µM (inactive)
O=C(c1cccc(F)c1)N1CCC2(CC1)CN(c1ccccn1)C2	> 20 µM (inactive)

Structure (SMILES)	Potency
COc1ncc2ncc(=O)n(C[C@H]3CCCO3)c2n1	> 20 µM (inactive)
N#Cc1cccc(NC(=O)N2CCC3(CC2)CCN(C(=O)c2cccc(F)c2)CC3)c1	> 20 µM (inactive)
CN(C)c1ncc2nc(-c3cc(F)cc(F)c3)c(=O)n(Cc3ccc(F)cc3)c2n1	> 20 µM (inactive)
CNc1ncncc1-c1ccccc1CN(C)C	> 20 µM (inactive)
COCC(=O)N1CCC2(CC1)CN(c1ccccn1)C2	> 20 µM (inactive)
COCCNc1ncncc1-c1c(C)noc1C	> 20 µM (inactive)
COC(=O)N1CCC2(CC1)CCN(C(c1ccccc1)c1ccccc1)CC2	> 20 µM (inactive)
O=C(c1ccco1)N1CCC2(CCCN(Cc3ccncc3)C2)CC1	> 20 µM (inactive)
COCCn1c(=O)c(-c2cccs2)nc2cnc(Oc3ccc(OC)cc3)nc21	> 20 µM (inactive)
Cc1cnc(CNc2cc(-c3ccccc3CN(C)C)ncn2)cn1	> 20 µM (inactive)
O=S(=O)(c1ccccc1)N1CCC2(CCN(Cc3ccccc3)CC2)CC1	> 20 µM (inactive)
CN(Cc1ccco1)c1ncncc1-c1cccc(C#N)c1	> 20 µM (inactive)
COc1ccc(NC(=O)N2CCCC3(CCN(C(=O)c4csnn4)CC3)C2)cc1	> 20 µM (inactive)
O=c1c(-c2cccs2)nc2cnc(Oc3cccc(Cl)c3)nc2n1C[C@H]1CCCO1	> 20 µM (inactive)
c1ccc(Nc2nc(-c3cccnc3)nc3ccccc23)cc1	> 20 µM (inactive)
N#Cc1ccc(CN2CCC3(CC2)CCN(C(=O)c2cnccn2)CC3)cc1	> 20 µM (inactive)
COc1ccc2[nH]cc(CCNc3ncncc3-c3ccc(N(C)C)cc3)c2c1	> 20 µM (inactive)
O=C(c1csnn1)N1CCC[C@@]2(CCN(Cc3ccccc3)C2)C1	> 20 µM (inactive)
CN(Cc1ccco1)c1ncncc1-c1ccccc1C(F)(F)F	> 20 µM (inactive)
O=C(c1cc(C(F)(F)F)cc(C(F)(F)F)c1)N1CCC[C@@]2(CCN(Cc3ccccc3)C2)C1	> 4 µM (inactive)
